Assay [1] can be described thus: qHTS assay to identify small molecule agonists of the vitamin D receptor (VDR) signaling pathway - cell viability counter screen (AID 743224). Further: series mostly up to about 63 µM; on the % scale 0 is the no-effect control and ±100 the full control effect; nearly all actives have a fitted effect of over 50% in size. In a few lines: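 Counter screen for cytotoxicity: VDR-bla cells at 2,000 cells/well, 16 h compound exposure, then CellTiter-Glo luminescence after the beta-lactamase measurement.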
(In general: In qHTS, concentration-response curves come from the screen itself.)

Assay [2] can be described thus: qHTS assay to identify small molecule antagonists of the vitamin D receptor (VDR) signaling pathway - cell viability counter screen (AID 743225). Further: on the % scale 0 is the no-effect control and ±100 the full control effect; nearly all actives have a fitted effect of over 50% in size. In a few lines:
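HEK293T VDR-bla; cpd + 1a,25-(OH)2D3 3 nM final, 16 h 37C/5% CO2; B/G FRET substrate 2 h RT; then CellTiter-Glo 30 min RT, luminescence.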

Assay [3] in a line: qHTS assay to identify small molecule agonists of the NFkB signaling pathway (AID 1159509; active means well fitted curve in the direction sought with a large enough effect in the signal ratio in the repeat runs, not every such curve was filed as active; the % refers to the signal ratio; further: series mostly up to about 61 µM; on the % scale 0 is the no-effect control and ±100 the full control effect). The essentials: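 Pathway activation was measured in ME-180 cells stably expressing beta-lactamase under NF-kB response element control. Substrate cleavage was read as the 460/530 nm emission shift after 5 hr compound incubation.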
Assay [4] in a line: qHTS assay to identify small molecule agonists of the NFkB signaling pathway - cell viability counter screen (AID 1159515; calls by dose curve; further: series mostly up to about 61 µM; on the % scale 0 is the no-effect control and ±100 the full control effect; nearly all actives have a fitted effect of over 55% in size). In a few lines: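 Counter screen run alongside the NFkB-bla agonist assay: ME-180 reporter cells exposed to compounds for 5 hr, then lysed with CellTiter-Glo in the same wells. Luminescence, read after 30 min, reflects viable cells.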
Assay [5] is described as follows: qHTS assay to identify small molecule agonists of the endoplasmic reticulum stress response signaling pathway (AID 1159516; active means well fitted activation curve with a large enough effect in the signal ratio in the repeat runs, not every such curve was filed as active; the % refers to the signal ratio; further: on the % scale 0 is the no-effect control and ±100 the full control effect). The essentials: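 For this screen, HeLa cells stably carrying beta-lactamase under the ER stress response element received test compounds, positive controls or DMSO for 5 hr at 37 C; B/G FRET substrate was then added and dual-wavelength emission recorded.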

Assay [6] is described as follows: qHTS assay to identify small molecule agonists of the endoplasmic reticulum stress response signaling pathway - cell viability counter screen (AID 1159517; calls by dose curve; further: series mostly up to about 61 µM; on the % scale 0 is the no-effect control and ±100 the full control effect; nearly all actives have a fitted effect of over 50% in size). In a few lines: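 ESRE-bla HeLa cells (1,500/well) were plated overnight at 37 C and exposed to compounds for 5 hr. After the 2 hr beta-lactamase substrate read, CellTiter-Glo went into the same wells, and luminescence was read after 30 min at room temperature.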

The nature of assay [7]: qHTS assay to identify small molecule antagonists of the retinoid-related orphan receptor gamma (ROR-gamma) signaling pathway - cell viability counter screen (AID 1159520). Further: on the % scale 0 is the no-effect control and ±100 the full control effect; nearly all actives have a fitted effect of over 50% in size. The essentials:
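Cytotoxicity was read from cellular ATP (CellTiter-Glo luminescence) after 16 hr at 37 C with 1 uM doxycycline induction. The inducer was added 2 hr after compound transfer to Tet-on ROR gamma CHO cells.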

A short description of assay [8]: qHTS assay to identify small molecule agonists of the AP-1 signaling pathway - cell viability counter screen (AID 1159525; calls by dose curve; further: nearly all actives have a fitted effect of over 55% in size). The essentials: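 Intracellular ATP by Cell Titer Glo luminescence (30 min, RT) in the same ME-180 AP-1-bla wells after the 5 h compound exposure at 37 °C. Normalised to tetra n-octyl ammonium bromide and DMSO controls.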
Assay [9] in a line: qHTS assay to identify small molecule agonists of the AP-1 signaling pathway (AID 1159526; calls by dose curve; further: on the % scale 0 is the no-effect control and ±100 the full control effect).
Assay [10] addresses Retinoic acid receptor RXR-alpha (Homo sapiens) (UniProt P19793). Description: qHTS assay to identify small molecule agonists of the RXR signaling pathway (AID 1159527; calls by dose curve; further: nearly all actives have a fitted effect of over 35% in size; further: potency means the concentration at half of the fitted maximal effect). The essentials: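 Cells plated at 2,000/well, rested 5 hr at 37 C, pin-dosed with DMSO compound solutions, incubated 16 hr, then loaded with B/G FRET substrate for 2 hr at RT before dual-emission fluorescence reading.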

The nature of assay [11]: qHTS assay to identify small molecule agonists of the RXR signaling pathway - cell viability counter screen (AID 1159529). In a few lines: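 Steps: seed RXR-alpha-UAS-bla HEK 293T cells in assay medium containing 2% charcoal-stripped FBS; incubate 5 hr; add compounds in DMSO; incubate 16 hr at 37 C; after the bla read, add CellTiter-Glo and read luminescence at 30 min.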

Assay [12] is described as follows: qHTS assay to identify small molecule antagonists of the retinoid acid receptor (RAR) signaling pathway - cell viability counter screen (AID 1159551). Further: on the % scale 0 is the no-effect control and ±100 the full control effect; nearly all actives have a fitted effect of over 35% in size. In a few lines: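 Measured by luminescent ATP detection, viability reflects C3RL4 cells treated 6 h at 37 C with test chemicals in the presence of 1 uM (final) retinol.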
Assay [13] can be described thus: qHTS assay to identify small molecule antagonists of the retinoic acid receptor (RAR) signaling pathway (AID 1159552; further: nearly all actives have a fitted effect of over 50% in size; further: potency means the concentration at half of the fitted maximal effect). In a few lines:
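Retinol at 1 uM final stimulated RARE-luciferase expression in C3RL4 cells exposed to test compounds for 6 hr at 37 C. Reduced luminescence, read 30 min after detection reagent, indicated pathway antagonism.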

A short description of assay [14]: qHTS assay to identify small molecule agonists of the retinoic acid receptor (RAR) signaling pathway (AID 1159553). Further: on the % scale 0 is the no-effect control and ±100 the full control effect. The essentials: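 6 hr compound exposure (DMSO vehicle) of overnight-plated C3RL4 RARE-luc cells at 37 C; luminescence quantified after 30 min RT with luciferase reagent.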
A short description of assay [15]: qHTS assay to identify small molecule antagonists of the estrogen related receptor (ERR) signaling pathway - cell viability counter screen (AID 1224818). In a few lines: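 Compounds dissolved in DMSO were applied to ERR cells seeded at 2,000 per well 6 h earlier. Cell viability followed 17.5 h later via 30-min CellTiter-Fluor fluorescence.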
Assay [16] is described as follows: qHTS assay to identify small molecule antagonists of the estrogen related receptor (ERR) signaling pathway (AID 1224819). The essentials: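 Compounds dissolved in DMSO were pin-transferred onto ERR cells that had been plated 6 h earlier, and cells were then incubated 18 h at 37 C; signal was luciferase luminescence via One-Glo.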
Assay [17] is described as follows: qHTS assay to identify small molecule agonists of the estrogen related receptor (ERR) signaling pathway (AID 1224820). Further: on the % scale 0 is the no-effect control and ±100 the full control effect. The essentials:
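An ERR cell line provided by NTP was seeded at 2,000 cells per well and allowed to settle for 6 h before compounds in DMSO were added. After 18 h at 37 C, luciferase activity was measured by One-Glo luminescence.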

For assay [18], the system named is estrogen-related receptor alpha (ERRalpha) with PGC-1alpha coactivator, human. Kind of assay: qHTS assay to identify small molecule antagonists of the estrogen related receptor signaling pathway with the pleiotropic PPARgamma coactivator (PGC) (AID 1224821; calls by dose curve). In a few lines: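 A PGC/ERR cell line supplied by NTP is seeded, allowed 6 h at 37 C, and treated with test compounds in DMSO for 18 h. Signal is then measured as luciferase luminescence using One-Glo.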

Assay [19] can be described thus: qHTS assay to identify small molecule antagonists of the estrogen related receptor signaling pathway with the pleiotropic PPARgamma coactivator (PGC) cell viability counter screen (AID 1224822). In a few lines: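 Counter screen for cell viability: PGC/ERR cells, 6 h pre-incubation after plating, 17.5 h compound exposure at 37 C, fluorescence from CellTiter-Fluor after 30 min.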

Assay [20] addresses Nuclear receptor ROR-gamma (Homo sapiens) (UniProt P51449). Description: qHTS assay to identify small molecule antagonists of the retinoid-related orphan receptor gamma (ROR-gamma) signaling pathway (AID 1159521). In a few lines:
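Cells were plated, rested 4 h at 37 C, exposed to compounds for 2 h, then given 1 uM final doxycycline hyclate to induce RORγ expression. After 16 h, ONE-Glo luminescence from the ROR response element reporter was measured.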

Structures are written as SMILES. Values joined by “and” are separate entries in the source; they are usually repeats but may differ in a detail not shown here. Equal entries are not always repeated. Inconclusive results are not listed. A structure can be active in one record and inactive in another. Active and inactive are the calls of the source. Unless noted, the call rests on the fitted dose curve; in most records, active means well fitted curve in the direction sought with a large enough effect in the repeat runs; inconclusive means weak or mixed curves; inactive means no such curve, though single readings can be large; an effect the other way counts as inactive or inconclusive.

Chain of Retinoic acid receptor RXR-alpha (Homo sapiens) (P19793 whole entry, looked up): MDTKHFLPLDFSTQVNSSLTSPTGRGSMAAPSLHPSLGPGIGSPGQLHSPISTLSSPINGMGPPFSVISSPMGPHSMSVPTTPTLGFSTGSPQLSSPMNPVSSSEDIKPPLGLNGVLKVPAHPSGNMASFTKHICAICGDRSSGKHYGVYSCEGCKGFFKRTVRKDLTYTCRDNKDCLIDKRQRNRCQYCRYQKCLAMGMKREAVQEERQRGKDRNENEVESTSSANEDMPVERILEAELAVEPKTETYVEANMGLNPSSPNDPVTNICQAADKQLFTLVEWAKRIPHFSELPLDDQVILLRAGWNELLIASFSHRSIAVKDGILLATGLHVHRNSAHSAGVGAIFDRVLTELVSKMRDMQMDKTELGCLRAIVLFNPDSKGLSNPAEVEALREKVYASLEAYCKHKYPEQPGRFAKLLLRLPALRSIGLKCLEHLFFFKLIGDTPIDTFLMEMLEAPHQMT

In the case of `C[C@](N)(Cc1ccc(O)cc1)C(=O)O`, the activity change, negative = cytotoxicity in assay [1] was -0.278% [at 5.95 µM] (inactive); in [6], -6.6% [at 6.95 µM] (inactive); in assay [11] it was 10.7% [at 6.97 µM] (inactive); in [12], 0.103% [at 8.39 µM] (inactive). In addition, the figures for the viability change, negative = cytotoxic in assay [2] and in assay [8] were 4.51% [at 6.95 µM] (inactive) and 6.35% [at 6.97 µM] (inactive), respectively. The activation in assay [3] is 0.267% [at 6.95 µM] (inactive); in assay [5] it was 0.0819% [at 6.95 µM] (inactive); in assay [9], -6.83% [at 6.97 µM] (inactive); in assay [10], 8.62% [at 6.98 µM] (inactive); in assay [14], -0.945% [at 8.36 µM] (inactive). Moreover, the activity, negative = cytotoxic in assay [4] was 2.4% [at 6.95 µM] (inactive). Also, in [7], the activity, negative = cytotoxicity is 1.71% [at 8.39 µM] (inactive). Further, in assay [13], the activity, negative = inhibition was -1.72% [at 8.39 µM] (inactive). Moreover, the outcome in assay [15], in assay [16], in assay [17], in assay [18] and in assay [19] was inactive.

Regarding `COc1c(N2C[C@@H]3CCCN[C@@H]3C2)c(F)cc2c(=O)c(C(=O)O)cn(C3CC3)c12`, the molecule was called inactive in [3], in [4], in assay [5], in assay [6], in [7] and in [9]. Moreover, the outcome in assay [12] was inactive. In addition, the Potency result in assay [20], in [8], in [10], in assay [13] and in assay [14] was “inactive” each time.

Take `CCc1ccc(O)c(OC)c1`: the Potency result in assay [1], in assay [2], in assay [20], in assay [8], in assay [10] and in assay [13] was “inactive” each time. Also, the Potency entry in [14] is “inactive”. The result in assay [3], in [4], in [5], in assay [6], in assay [7] and in assay [9] was inactive. The call in assay [12] was inactive.

Take `CCCCOCCOCCOCc1cc2c(cc1CCC)OCO2`: the Potency result in assay [1], in assay [2], in [8], in assay [10], in assay [11] and in assay [13] was “inactive” throughout. For the same molecule, in assay [14], the Potency entry was “inactive”. Besides, the outcome in [3], in assay [4], in assay [5], in assay [6], in [7] and in [9] was inactive. The call in [12], in assay [15] and in [19] was inactive.

Turning to `CS(=O)(=O)O`, the Potency result in [1], in assay [2], in assay [8], in assay [10], in assay [11] and in [13] was “inactive” throughout. Further, the Potency entry in assay [14] was “inactive”. Further, the call in [3], in assay [4], in assay [5], in [6], in [7] and in [9] was inactive. Also, in assay [12], the call was inactive.

For `C[N+](C)(C)CCCCCC[N+](C)(C)C`, the Potency entry in [1], in [2], in assay [20], in assay [8] and in [14] was “inactive” each time. Besides, the molecule was classed as inactive in assay [3], in [4], in [5], in assay [6], in assay [7] and in assay [9]. Besides, the outcome in assay [12], in assay [15] and in assay [19] was inactive. For the same molecule, the Potency entry was “inactive and 10.7 µM (active)” in [10]; “inactive and 16.8 µM (active)” in assay [13].

In the case of `COC(=O)c1c(Cl)c(Cl)c(C(=O)OC)c(Cl)c1Cl`, the Potency result in assay [1], in assay [20], in assay [8] and in assay [11] was “inactive” each time. For the same molecule, the result in assay [3], in assay [4], in assay [5], in assay [6], in assay [7] and in assay [12] was inactive. For the same molecule, the call in [15], in [16], in assay [17], in assay [18] and in assay [19] was inactive. Moreover, the Potency result in assay [10] was “inactive and 5.49 µM (active)”.

The record behind these values is PubChem BioAssay (Tox21).
